Here are results for 39 compounds from PubChem BioAssay (NCI).

The panel holds about 83,000 compounds, 20% with a hit somewhere; the sample as a whole holds those more often.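 For each line, cells grew in 96-well plates with the test compound present at a single concentration for 48 hours.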 Unmarked numbers belong to inactive results. Calls of active or inactive are those of the source. Rule for the calls: active = growth percent below 10; inactive = the rest.

The first test deals with T-47D breast. The test is described as follows: NCI-60 one-dose screen, 48 h (100 = growth as untreated, 0 = no growth, -100 = all killed). The settings on record: 10 µM unless noted.
For `CCN1C(=O)N(CC)C2C1NN=c1s/c(=C\c3cc4ccccc4[nH]3)c(=O)n12` (stereo not drawn), the growth was 2.04% (active).
On the same count and under the same terms, under `CCN(CC)CCCNCc1cc(-c2ccccc2)nc2cc(Cl)ccc12` stands -82.5% (active); under `CC[C@H](CC[C@@H](C)[C@H]1CC[C@H]2[C@@H]3CC[C@@H]4CC(=O)/C(=C\c5ccncc5)C[C@]4(C)[C@H]3CC[C@]12C)C(C)C`, 100%; under `CCN(CC)c1ccc(/C=N\NC(=O)c2cccc(Nc3ccnc(C(F)(F)F)c3)c2)c(O)c1`, 15.1%.
For the compound `Cc1cscc(C)c1=S`, the growth was 96%.
Consider `COC(=O)/C=C1/SC(=Nc2cccc(Cl)c2)N(CCc2c[nH]c3ccc(O)cc23)C1=O`, for which the growth is 12.6%.
Still for that read-out and setting: under `O=C(CCCCCCCCC(=O)N/N=C\c1cc(Cl)ccc1O)N/N=C\c1cc(Cl)ccc1O` stands 28.2%; under `COc1ccc(/C=C/C(=O)c2cc3c(N)c(C(=O)Nc4ccc(OC)cc4)sc3nc2C)cc1`, 57.2%; under `CCCCCCOC(=O)CC1=C(C)/C(=C/c2[nH]c(-c3ccc[nH]3)cc2OC)N=C1C`, -32.8% (active).
Regarding `Cc1ccc(O)c(NC(=O)c2ccc(CNc3ccnc(C(F)(F)F)c3)cc2)c1`, the growth is 82.3%.
On to `O=C1/C(=C/c2ccc(Br)cc2)COc2ccc(O)c(O)c21`, for which the growth is -16.3% (active).
Consider `O=C(/C=C/C12c3ccccc3C(c3ccccc31)C1C(=O)NC(=O)C12)c1ccc(F)cc1` (stereo not drawn), for which the growth was 12.2%.
In the case of `Cc1ccc(C)c2c1C(O)(C#Cc1ccccc1)c1ccccc1C2(O)C#Cc1ccccc1` (stereo not drawn), the growth is 38.5%.
`C(/C=C/c1ccccc1)=Nc1ccc(CCc2ccc(N=C/C=C/c3ccccc3)cc2)cc1`: the growth was 97.5%.
Still for that read-out and setting: then `O=C(Cn1nnc2ccccc21)Nc1ccc(-c2nc3ccccc3s2)cc1`, with 66.9%; and `CCCCCCCC/C=C\CCCCCCCCOc1ccc(CC(=O)NCC[N+](C)(C)C)cc1`, with 85%; and `COc1cc(/C=C2\CN(S(=O)(=O)c3ccc(C)cc3)C/C(=C\c3cc(CN4CCCCC4)c(O)c(OC)c3)C2=O)cc(CN2CCCCC2)c1O`, with 33.8%.
Turning to `Cc1ncc(C(=O)Nc2ccc(CN3CCN(C)CC3)c(C(F)(F)F)c2)cc1C#Cc1cnc(N)c2ccncc12`, the growth is -37.3% (active).
The same measure, in the same setting: then `COc1cc(C2=NN(C(C)=O)C(c3ccc(N(C)C)cc3)C2)cc(OC)c1OC` (stereo not drawn), with 86.6%.
The same measure, in the same setting: then `COC1=CC(c2ccc[nH]2)=N/C1=C\c1[nH]c(C)c(CC(=O)OCc2ccccc2)c1C`, with -28.6% (active); and `CCOC(=O)CSc1nc2sc3c(c2c(=O)n1-c1ccc([N+](=O)[O-])cc1)CCCCC3`, with 76.7%.
Regarding `CN(C)c1ccc(C(=NO)c2ccc(N(C)C)cc2)cc1`, the growth is 45.8%.
Still for that read-out and setting: then `Cc1ccc(C(=O)c2ccc(CC(=O)N/N=C/c3ccc(O)cc3O)n2C)cc1`, with 50.2%.
Turning to `N#C/C(=C\c1ccc(Br)cc1)c1cc2ccccc2[nH]1`, the growth was 74.7%.
With `COc1ccc(-c2cn(-c3ccc(Cl)cc3)c(SCC(=O)c3ccc([N+](=O)[O-])cc3)n2)cc1`, the growth was 83.4%.
For the compound `COc1ccc(Cc2nnc(Nc3nc4ccccc4s3)s2)cc1`, the growth was 113%.
In the case of `CCOC(=O)c1ccc2c(c1)c1c(C)c3ccncc3c(C)c1n2C`, the growth was -3.13% (active).
Same read-out and setting: under `Cc1nc2sc(C(=O)Nc3cccc(Cl)c3)c(N)c2cc1C(O)c1ccccc1` (stereo not drawn) stands 50.6%.
For `COc1ccc(C2CC(c3ccc(Nc4nc(Nc5ccc(F)cc5)nc(Nc5ccc(F)cc5)n4)cc3)=NN2C(C)=O)cc1` (stereo not drawn), the growth is 69.8%.
Turning to `N#Cc1c(NC(=O)c2cccs2)[n+]([O-])c2ccc(Cl)cc2[n+]1[O-]`, the growth is 91.4%.
With `CC(C)(C)c1cc(C=Nc2cccc(C(F)(F)F)c2)c(O)c(C(C)(C)C)c1`, the growth was 88.5%.
On to `N=c1sc(Cc2cc(Cl)ccc2Cl)cn1CC(=O)c1ccccc1`, for which the growth is 38.3%.
Take `COc1ccc(Nc2ncc(C(N)=O)c(NCCCNC(=O)C3CCC3)n2)cc1`: the growth is 102%.
With `Cc1nn(-c2ccccc2)c(/N=C/N(C)C)c1/C=C/C(=O)c1ccc(Cl)cc1`, the growth was 101%.
Turning to `COc1ccc2cc(-c3ccc(-c4ccc(C(=N)N)s4)s3)ccc2c1`, the growth is -9.45% (active).
Take `O=C1c2cccnc2C(=O)c2c1c(C(=O)OCCCN1CCCCC1)c1ccccn21`: the growth was 24%.
Still for that read-out and setting: then `O[C@@H](c1cc(C(F)(F)F)nc2c(C(F)(F)F)cccc12)[C@H]1CCCCN1`, with 43.1%; and `Cc1[nH]c(/C=C/C(=O)c2ccc(C(F)(F)F)c(F)c2)c(C)c1C(=O)NCC(C)C`, with 88.2%; and `CCCCCCCCn1ccc2cc(NC(=O)Cn3cc(CN4CCCCCC4)nn3)ccc21`, with -47.4% (active).

The subject of the next test is BT-549 breast. Described as above. To be noted: 10 µM unless noted.
As to `CCN1C(=O)N(CC)C2C1NN=c1s/c(=C\c3cc4ccccc4[nH]3)c(=O)n12` (stereo not drawn), the growth is 12.2%.
The same measure, in the same setting: then `CCN(CC)CCCNCc1cc(-c2ccccc2)nc2cc(Cl)ccc12`, with 40.1%; and `CC[C@H](CC[C@@H](C)[C@H]1CC[C@H]2[C@@H]3CC[C@@H]4CC(=O)/C(=C\c5ccncc5)C[C@]4(C)[C@H]3CC[C@]12C)C(C)C`, with 95.2%; and `CCN(CC)c1ccc(/C=N\NC(=O)c2cccc(Nc3ccnc(C(F)(F)F)c3)c2)c(O)c1`, with 28.8%.
`Cc1cscc(C)c1=S`: the growth was 99.7%.
The same measure, in the same setting: then `COC(=O)/C=C1/SC(=Nc2cccc(Cl)c2)N(CCc2c[nH]c3ccc(O)cc23)C1=O`, with 0.746% (active); and `O=C(CCCCCCCCC(=O)N/N=C\c1cc(Cl)ccc1O)N/N=C\c1cc(Cl)ccc1O`, with 38.5%.
On to `COc1ccc(/C=C/C(=O)c2cc3c(N)c(C(=O)Nc4ccc(OC)cc4)sc3nc2C)cc1`, for which the growth is 24.6%.
On the same count and under the same terms, then `CCCCCCOC(=O)CC1=C(C)/C(=C/c2[nH]c(-c3ccc[nH]3)cc2OC)N=C1C`, with -33.9% (active).
Take `Cc1ccc(O)c(NC(=O)c2ccc(CNc3ccnc(C(F)(F)F)c3)cc2)c1`: the growth was 52.3%.
For the compound `O=C1/C(=C/c2ccc(Br)cc2)COc2ccc(O)c(O)c21`, the growth was 3.5% (active).
In the case of `O=C(/C=C/C12c3ccccc3C(c3ccccc31)C1C(=O)NC(=O)C12)c1ccc(F)cc1` (stereo not drawn), the growth was 2.77% (active).
For `Cc1ccc(C)c2c1C(O)(C#Cc1ccccc1)c1ccccc1C2(O)C#Cc1ccccc1` (stereo not drawn), the growth was 68%.
Turning to `C(/C=C/c1ccccc1)=Nc1ccc(CCc2ccc(N=C/C=C/c3ccccc3)cc2)cc1`, the growth is 91.9%.
Same read-out and setting: under `O=C(Cn1nnc2ccccc21)Nc1ccc(-c2nc3ccccc3s2)cc1` stands 86.5%; under `CCCCCCCC/C=C\CCCCCCCCOc1ccc(CC(=O)NCC[N+](C)(C)C)cc1`, 74.3%; under `COc1cc(/C=C2\CN(S(=O)(=O)c3ccc(C)cc3)C/C(=C\c3cc(CN4CCCCC4)c(O)c(OC)c3)C2=O)cc(CN2CCCCC2)c1O`, -49% (active).
With `Cc1ncc(C(=O)Nc2ccc(CN3CCN(C)CC3)c(C(F)(F)F)c2)cc1C#Cc1cnc(N)c2ccncc12`, the growth is 22.9%.
Take `COc1cc(C2=NN(C(C)=O)C(c3ccc(N(C)C)cc3)C2)cc(OC)c1OC` (stereo not drawn): the growth is 94.4%.
Turning to `COC1=CC(c2ccc[nH]2)=N/C1=C\c1[nH]c(C)c(CC(=O)OCc2ccccc2)c1C`, the growth was -1.22% (active).
With `CCOC(=O)CSc1nc2sc3c(c2c(=O)n1-c1ccc([N+](=O)[O-])cc1)CCCCC3`, the growth is 97.2%.
Regarding `CN(C)c1ccc(C(=NO)c2ccc(N(C)C)cc2)cc1`, the growth was 53.4%.
As for `Cc1ccc(C(=O)c2ccc(CC(=O)N/N=C/c3ccc(O)cc3O)n2C)cc1`, the growth was 50.8%.
Same read-out and setting: then `N#C/C(=C\c1ccc(Br)cc1)c1cc2ccccc2[nH]1`, with 97%.
With `COc1ccc(-c2cn(-c3ccc(Cl)cc3)c(SCC(=O)c3ccc([N+](=O)[O-])cc3)n2)cc1`, the growth is 89.7%.
For `COc1ccc(Cc2nnc(Nc3nc4ccccc4s3)s2)cc1`, the growth is 99.6%.
For the compound `CCOC(=O)c1ccc2c(c1)c1c(C)c3ccncc3c(C)c1n2C`, the growth was 21.1%.
Regarding `Cc1nc2sc(C(=O)Nc3cccc(Cl)c3)c(N)c2cc1C(O)c1ccccc1` (stereo not drawn), the growth is 52.6%.
Consider `COc1ccc(C2CC(c3ccc(Nc4nc(Nc5ccc(F)cc5)nc(Nc5ccc(F)cc5)n4)cc3)=NN2C(C)=O)cc1` (stereo not drawn), for which the growth was 96.2%.
In the case of `N#Cc1c(NC(=O)c2cccs2)[n+]([O-])c2ccc(Cl)cc2[n+]1[O-]`, the growth was 113%.
Regarding `CC(C)(C)c1cc(C=Nc2cccc(C(F)(F)F)c2)c(O)c(C(C)(C)C)c1`, the growth was 106%.
In the case of `N=c1sc(Cc2cc(Cl)ccc2Cl)cn1CC(=O)c1ccccc1`, the growth was 68.8%.
Take `COc1ccc(Nc2ncc(C(N)=O)c(NCCCNC(=O)C3CCC3)n2)cc1`: the growth was 24.5%.
Consider `Cc1nn(-c2ccccc2)c(/N=C/N(C)C)c1/C=C/C(=O)c1ccc(Cl)cc1`, for which the growth is 87.3%.
For `COc1ccc2cc(-c3ccc(-c4ccc(C(=N)N)s4)s3)ccc2c1`, the growth is 98.6%.
Same read-out and setting: then `O=C1c2cccnc2C(=O)c2c1c(C(=O)OCCCN1CCCCC1)c1ccccn21`, with -24.1% (active); and `O[C@@H](c1cc(C(F)(F)F)nc2c(C(F)(F)F)cccc12)[C@H]1CCCCN1`, with 66.1%.
Turning to `Cc1[nH]c(/C=C/C(=O)c2ccc(C(F)(F)F)c(F)c2)c(C)c1C(=O)NCC(C)C`, the growth is 111%.
Still for that read-out and setting: under `CCCCCCCCn1ccc2cc(NC(=O)Cn3cc(CN4CCCCCC4)nn3)ccc21` stands 96.8%.
